Inconclusive results are not listed. Activity calls are given as the source filed them. Calls follow the shape of the dose curve; as a rule, active = well fitted curve in the direction sought with a large enough effect; inconclusive = small, poorly fitted or top-dose-only effect, or another doubt; inactive = no such curve, though single readings can be large; an effect the other way counts as inactive or inconclusive.
How the values were obtained:
[1] = Cell Viability - LYMP2-005 (AID 967); also: series mostly up to about 92 µM
In short: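 Acute cytotoxicity is scored as a concentration-dependent drop in intracellular ATP in human lymphoblastoid LYMP2-005 cells after 24 h compound treatment. ATP is quantified by luciferase luminescence, and AC50 is derived by Hill-equation modelling.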

[2] = Cell Viability - LYMP2-009 (AID 968); also: series mostly up to about 92 µM; nearly all actives have a fitted effect of over 55% in size
[3] = Cell Viability - LYMP2-011 (AID 969); also: nearly all actives have a fitted effect of over 60% in size
In short: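 Cytotoxicity qHTS with ATP content as read-out: lymphoblastoid cells (2500/well) exposed to compound for 24 h at 37 C, then luciferase luminescence measured. Concentration-response data fitted with the standard Hill equation to give AC50.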

[4] = Cell Viability - LYMP2-013 (AID 970); also: series mostly up to about 92 µM; nearly all actives have a fitted effect of over 55% in size
In short: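 qHTS cytotoxicity: ATP-dependent luminescence (CellTiter-Glo, 30 min room temperature) read after 24 h compound exposure at 37 C of 2500 LYMP2-013 lymphoblastoid cells per well. Concentration-response fitted with Hill equation to give AC50.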

[5] = Cell Viability - LYMP2-015 (AID 971); also: nearly all actives have a fitted effect of over 55% in size
In short: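 Cytotoxicity readout: decrease in intracellular ATP (CellTiter-Glo luminescence) in 2500 LYMP2-015 lymphoblastoid cells/well after 24 h compound exposure at 37 C. Concentration-response data fitted with the standard Hill equation to give AC50.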

[6] = Cell Viability - LYMP2-019 (AID 973); also: nearly all actives have a fitted effect of over 55% in size
In short: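 AC50 values come from Hill-equation fits of luminescent intracellular ATP (CellTiter-Glo, 30 min, room temperature) following 24 h compound exposure at 37 C. Cells: LYMP2-019 lymphoblastoid line, 2500 per well, in complete culture medium.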

[7] = Cell Viability - LYMP2-021 (AID 974); also: nearly all actives have a fitted effect of over 55% in size
In short: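 AC50 values come from Hill-equation fits to CellTiter-Glo luminescence (ATP content), read after 24 hour compound exposure at 37 C of 2500 LYMP2-021 lymphoblastoid cells/well; tetraoctylammonium bromide as positive control.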

[8] = Cell Viability - LYMP2-025 (AID 976); also: series mostly up to about 92 µM
In short: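 Cytotoxicity read as loss of intracellular ATP (luciferase luminescence) after 24 h compound treatment at 37 C. Uses LYMP2-025 lymphoblastoid cells in 1536-well format; Hill-equation modelling gives AC50; tetraoctylammonium bromide as positive control.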

[9] = Cell Viability - LYMP2-002 (AID 977); also: series mostly up to about 92 µM
In short: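 Human lymphoblastoid cells (2500/well) in complete medium were preincubated 5 hr at 37 C, then exposed to compounds for 24 hr at 37 C. Intracellular ATP was read by CellTiter-Glo luminescence; AC50 came from Hill-equation concentration-response fits.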

[10] = Cell Viability - LYMP2-006 (AID 978); also: series mostly up to about 92 µM; nearly all actives have a fitted effect of over 60% in size
In short: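 Cells are seeded at 2500 per well and rested 5 hr at 37 C. Compounds are added across a concentration series for 24 hr at 37 C, after which ATP is quantified by luciferase luminescence.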

[11] = Cell Viability - LYMP2-007 (AID 979);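 also: cells exposed to compound for 24 h before reading; nearly all actives have a fitted effect of over 60% in size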
In short: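 AC50 values come from Hill-equation fits of luminescent intracellular ATP (CellTiter-Glo, 30 min, room temperature) following 24 h compound exposure at 37 C. Cells: LYMP2-007 lymphoblastoid line, 2500 per well, in complete culture medium.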

[12] = Cell Viability - LYMP2-008 (AID 980); also: nearly all actives have a fitted effect of over 60% in size
In short: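 Cytotoxicity determined from ATP-dependent luciferase luminescence (CellTiter-Glo) following 24 h compound exposure of human lymphoblastoid LYMP2-008 cells at 37 C. Concentration-response data fitted to the Hill equation to give AC50.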

[13] = Cell Viability - LYMP2-010 (AID 981); also: nearly all actives have a fitted effect of over 55% in size
In short: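 CellTiter-Glo ATP luminescence measured cytotoxicity after 24 h compound exposure at 37 C. LYMP2-010 cells were seeded at 2500/well, with tetraoctylammonium bromide as control; concentration-response curves gave AC50 values by the Hill equation.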

[14] = Cell Viability - LYMP2-012 (AID 982)
[15] = Cell Viability - LYMP2-014 (AID 983); also: series mostly up to about 92 µM; nearly all actives have a fitted effect of over 50% in size
In short: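 Intracellular ATP loss, read by luciferase luminescence, measures acute cytotoxicity after 24 h compound exposure of lymphoblastoid LYMP2-014 cells (2500/well, 37 C). Concentration-response data fitted to the Hill equation for AC50.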

[16] = Cell Viability - LYMP2-016 (AID 984); also: nearly all actives have a fitted effect of over 55% in size
In short: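 Cells were seeded at 2500 per well and rested 5 hr before a 24 hr compound exposure at 37 C. Viability was then gauged as cellular ATP by luciferase luminescence, with AC50 values fitted to the Hill equation.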

[17] = Cell Viability - LYMP2-018 (AID 985); also: nearly all actives have a fitted effect of over 50% in size
In short: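 Viability read as CellTiter-Glo luminescence (cellular ATP) after 24 hr compound exposure at 37 C of 2500 LYMP2-018 lymphoblastoid cells/well, pre-plated 5 hr. Hill-equation modelling gave AC50.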

[18] = Cell Viability - LYMP2-023 (AID 975)
In short: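 Intracellular ATP, read by CellTiter-Glo luminescence, reports viability after 24 hr compound exposure at 37 C. 2500 lymphoblastoid cells/well (LYMP2-023) seeded 5 hr beforehand; Hill fits give AC50; positive control tetraoctylammonium bromide.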

[19] = Cell Viability - LYMP2-017 (AID 972)
In short: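 CellTiter-Glo luminescence (cellular ATP, 30 min RT) measured cytotoxicity after 24 hr compound treatment at 37 C. Cells were a human lymphoblastoid line, LYMP2-017, plated at 2500/well and incubated 5 hr first; concentration-response fitted with Hill equation for AC50.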

Measured: Potency

O=Cc1ccc(CO)o1
not listed: [18] | [19]
inactive: all other assays above

Nc1cccc2c(=O)[nH][nH]c(=O)c12
not listed: [19]
inactive: all other assays above

CC1(N)CCC(C(C)(C)N)CC1 (stereo unspecified)
not listed: [8] | [11] | [19]
inactive: all other assays above

C=CC(=O)NC(C)C
not listed: [13] | [18] | [19]
inactive: all other assays above

CNc1ccc([N+](=O)[O-])cc1
not listed: [7]
inactive: all other assays above

CC1CCC2CC1C2(C)C (stereo unspecified)
not listed: [1] | [7] | [8]
inactive: all other assays above

From PubChem BioAssay (NCATS)
